# Screens as filed in PubChem BioAssay.
# AmpC inh no detg: qHTS Inhibitors of AmpC Beta-Lactamase (assay without detergent). P00811. AmpC nitrocefin hydrolysis, absorbance 480 nm, 0.0001% Triton. Potency, µM (highest dose often 57.1 µM), inactives show top-dose activity change, negative = inhibition, most hits filed as inhibitors. 330,000 compounds, 0.52% hits;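 further: plate controls were no compound for no effect and no enzyme for full effect; nearly all actives have a fitted effect of over 20% in size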
# Target sequence (P00811 whole entry, looked up): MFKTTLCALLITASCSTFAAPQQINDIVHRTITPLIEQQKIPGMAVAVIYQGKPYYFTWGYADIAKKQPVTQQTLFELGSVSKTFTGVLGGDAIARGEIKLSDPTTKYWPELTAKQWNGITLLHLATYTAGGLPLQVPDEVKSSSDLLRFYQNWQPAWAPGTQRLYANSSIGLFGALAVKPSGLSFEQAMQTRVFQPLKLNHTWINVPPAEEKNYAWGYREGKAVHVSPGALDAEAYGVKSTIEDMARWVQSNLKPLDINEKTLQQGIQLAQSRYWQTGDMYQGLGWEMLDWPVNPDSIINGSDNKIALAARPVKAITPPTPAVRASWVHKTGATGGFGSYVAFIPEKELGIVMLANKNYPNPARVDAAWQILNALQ
#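 AmpC (5.3 nM in the dispensed reagent) in 20 mM phosphate pH 7.0 with 0.01% (detergent screen) or 0.0001% Triton X-100 was preincubated with compounds for 15 min at room temperature. Nitrocefin was then added from an 800 uM solution, and hydrolysis was followed at 480 nm.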
# AmpC detergent: qHTS Inhibitors of AmpC Beta-Lactamase (assay with detergent); AmpC hydrolysis of nitrocefin, absorbance 480 nm, 0.01% Triton; Potency, µM (top dose mostly 114 µM), for inactives: top-dose activity change, negative = inhibition, hits mostly inhibitors; 370,000 compounds, 0.041% hits; AID 485294, 2010;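 further: 0% = no-compound wells and -100% = no-enzyme wells; nearly all actives have a fitted effect of over 25% in size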
#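 AmpC (5.3 nM in the dispensed reagent) in 20 mM phosphate pH 7.0 with 0.01% (detergent screen) or 0.0001% Triton X-100 was preincubated with compounds for 15 min at room temperature. Nitrocefin was then added from an 800 uM solution, and hydrolysis was followed at 480 nm.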
# AMA1 RON2 block: qHTS for Inhibitors of AMA1-RON; Towards Development of Antimalarial Drug Lead: Primary Screen | Plasmodium falciparum AMA1 (3D7) - RON2 peptide interaction | AlphaScreen AMA1-biotinylated RON2 peptide binding | Potency, µM (titrated, usually from 58.2 µM), inactives show at the highest dose activity change, negative = inhibition, most hits filed as inhibitors | 360,000 compounds, 0.2% hits;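 further: 0% = vehicle wells and -100% = peptide control; nearly all actives have a fitted effect of over 45% in size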
#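 AMA1 (3D7) with his tag at 25 nM final met compounds first, then biotinylated RON2 peptide at 25 nM; detection used donor plus acceptor beads, 10 µg/mL apiece, read by AlphaScreen after 30 min at room temperature.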
# NS1 inh: qHTS Assay for Inhibitors of Influenza NS1 Protein Function; Potency, µM (series often up to 46.1 µM), inactives show top-dose activity, positive = more growth; 270,000 compounds, 0.4% hits; AID 2326, 2010; calls by dose curve; further: actives are rising curves; nearly all actives have a fitted effect of over 50% in size
#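 Compounds were scored for reversing the slow growth caused by influenza A NS1 in S. cerevisiae, measured by optical density at 600 nm. Assay medium contained 2% galactose at pH 6.0; NS1-free yeast of the same strain were the positive control.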
# Numbers without * were called inactive; ? = inconclusive; nt = not tested or not shown; [ ] = remark or other dose. Sampled rows, rich in hits. Any-hit rate of the full collection: about 0.86%. Unless noted, the call rests on the fitted dose curve; in most records, active means well fitted curve in the direction sought with a large enough effect; inconclusive means small, poorly fitted or top-dose-only effect, or another doubt; inactive means no such curve, though single readings can be large; an effect the other way counts as inactive or inconclusive. Potency means the concentration at half of the fitted maximal effect.
SMILES,AmpC inh no detg,AmpC detergent,AMA1 RON2 block,NS1 inh
COc1ccc(C2CC(=O)Oc3c(C(CCN4CCN(c5ccccc5)CC4)c4ccc(N(C)C)cc4)c(OC)cc(OC)c32)cc1 (stereo not given),62.8%,-4.0%,11.2µM*,0.7%
O=C(N/N=C/c1ccc(N2CCOCC2)cc1)c1ccc(NS(=O)(=O)c2cccs2)cc1,-37.9%,2.5%,-5.8%,nt
N#Cc1ccc(C2CC(OCCF)=CC(=O)O2)cc1 (stereo not given),nt,nt,-13.1%,nt
CC(C)(C)OC(=O)N[C@H](/C=C/c1ccccc1)C(=O)OC(C)(C)C,-8.5%,-2.1%,4.9%,nt
COc1ccc(CCn2c(O)cc3nn(-c4nc5ccccc5s4)c(=O)c-3c2C)cc1,10µM*,2.2%,57.0%,?
COc1ccc(CN2c3c(Br)cccc3C(=O)CS2(=O)=O)cc1,12.6µM*,nt,-3.8%,nt
CCCOc1ccc(-c2nnc(N)s2)cc1,-13.9%,-0.3%,-14.5%,-10.5%
CC1=CC2(C)NC(=O)C(C)C12 (stereo not given),nt,nt,27.9%,nt
Cc1onc(-c2c(Cl)cccc2Cl)c1COC(=O)c1ccc(Cl)cc1,-28.0%,-13.8%,8.2%,3.2%
COc1ccc(/C(C)=N/NC(=O)c2ccc(NS(=O)(=O)c3cccs3)cc2)cc1,10µM*,-9.6%,19.9%,6.6%
O=C(NCCn1cc(SCc2ccc(C(F)(F)F)cc2)c2ccccc21)c1cccs1,nt,6.4%,nt,nt
COc1ccccc1-c1cn[nH]c1-c1ccc(OCc2ccc(F)cc2)cc1O,7.08µM*,4.1%,77.1%,8.6%
CCOc1ccccc1Oc1ncnc2c1oc1ccccc12,nt,8.7%,nt,nt
S=c1[nH]cnc2scc(-c3ccc(Cl)cc3)c12,8.91µM*,-0.7%,58.7%,7.5%
COc1cc(NC(=O)CN2CC(c3ccccc3)CC2=O)cc(OC)c1 (stereo not given),-0.3%,2.6%,-0.2%,-26.1%
O=C(c1nnsc1S(=O)c1ccc(Cl)cc1)N1CCOCC1 (stereo not given),-35.9%,?,-4.6%,nt
COc1cc(OC)c2c(c1C(CCN1CCOCC1)c1ccc(N(C)C)cc1)OC(=O)CC2c1ccc(N(C)C)cc1 (stereo not given),193.2%,-2.3%,14.1µM*,-40.8%
O=C(Nc1ccccc1)c1nnsc1S(=O)c1ccc(Cl)cc1 (stereo not given),14.1µM*,?,-3.8%,-154.2%
CCCC(=O)Nc1ccc2c(c1)C(=O)N(C)C[C@@H](OC)[C@H](C)CN(Cc1ccc(-c3ccccn3)cc1)[C@@H](C)CO2,nt,nt,-10.5%,nt
O=C(Nc1nc2ccc(S(=O)(=O)N3CCCCC3)cc2s1)c1cccnc1,-11.7%,0.8%,12.1%,-2.9%
CC(=O)c1cccc(NC(=O)C2=CC(c3ccc4c(c3)OCO4)=NS(=O)(=O)N2C)c1,10µM*,-5.0%,-10.0%,8.5%
COc1ccc(-c2cc(C(=O)N3CCN(c4ccccc4)CC3)c3ccccc3n2)cc1OC,140.3%,-3.4%,-1.7%,24.8%
Cc1ccc(-c2nc(CS(=O)(=O)CC(=O)N3CCc4ccccc4C3)c(C)o2)cc1,39.8µM*,?,-4.1%,-82.4%
NS(=O)(=O)c1cccc(NC(=O)Nc2ccc(Cl)cc2)c1,14.1µM*,-4.5%,8.6%,-31.7%
O=[N+]([O-])c1ccccc1/C=N\N1CCN(c2ccccc2)CC1,-27.2%,-1.2%,22.4µM*,-1.2%
SMILES,AmpC inh no detg,AmpC detergent,AMA1 RON2 block,NS1 inh
CCOC(=O)c1c(C)[nH]c(C(=O)CN2C(=O)NC3(CCCC3)C2=O)c1C,-3.0%,-1.0%,-5.8%,-0.4%
O=C(Nc1ccc(-n2nncc2-c2ccco2)cc1)c1cc2ccccc2oc1=O,-21.1%,1.9%,?,5.01µM*
Cc1cc(C)nc(Nc2ccc(N3CCOCC3)cc2)n1,21.7%,-13.3%,-7.3%,2.3%
CC(=O)c1ccc(C(=O)N(CCCN(C)C)c2nc3c(C)c(C)ccc3s2)cc1,nt,1.4%,nt,nt
CCCCCCCCN1C(=O)[C@H](CC(=O)NCCCOCCCC)C[C@@]2(C(=O)OC)CC(C)(C)CC=C12,nt,nt,-3.0%,nt
CNC(=S)NNC(=O)Cc1ccccc1,0.282µM*,-0.9%,77.3%,-2.7%
N#CCC(=O)c1ccccc1Oc1ccc(Cl)cc1,3.98µM*,?,18.3%,nt
CC(=O)Nc1ccc(Nc2nc(-c3sc(NC(C)=O)nc3C)cs2)cc1,1.78µM*,-5.4%,-6.2%,9.0%
O=C(CSc1nnc(CNC(=O)c2ccco2)o1)Nc1ccccc1F,-8.8%,-10.1%,4.5%,-14.7%
Cc1cccnc1NC(=O)CCCNC(=O)c1ccc(Cl)cc1,-7.3%,-6.8%,6.0%,nt
CCOC(=O)/C=c1\s/c(=C\c2ccc(-c3ccccc3)cc2)c(=O)n1CC(=O)NCc1ccc2c(c1)OCO2,?,-12.3%,-5.3%,11.2µM*
CN(C)c1ccc(N=Nc2cccc3ccoc23)cc1,-10.2%,-18.4%,14.1µM*,-18.7%
O=C1C(O)=CC(=C(c2ccccc2)c2ccccc2)c2ccccc21,nt,nt,10µM*,nt
O=c1c2c(-c3ccccc3)csc2ncn1/N=C/c1cccc([N+](=O)[O-])c1O,-32.3%,0.8%,20µM*,nt
CCCCNC(=S)N(C)/N=C/c1sc(N2CCCCC2)nc1-c1cccs1,11.2µM*,-3.3%,nt,6.1%
Cc1ccc(NC(=O)c2cc(C(=O)c3cc(Cl)ccc3O)cn(-c3ccc(C)cc3)c2=O)cc1,3.16µM*,-5.6%,-15.7%,23.0%
NC(N)=NS(=O)(=O)c1ccc(NC(=S)NC(=O)Cc2ccc(Cl)cc2)cc1,10µM*,?,3.3%,-6.2%
CCN(CC)c1ccc(NC(=O)COc2ccc(C#N)cc2)cc1S(=O)(=O)Nc1ccc(OC)cc1,5.01µM*,-0.6%,15.3%,?
COc1ccc2c3c(c(=O)oc2c1)C1O[C@](c2ccsc2)(Cc2cc(C#N)ccc21)O3,5.01µM*,?,nt,23.2%
Cc1ccc(OCCN2CCC2(C)C(=O)Nc2ccc3c(c2)OCCO3)cc1 (stereo not given),nt,nt,-5.9%,nt
N/C(COc1ccccc1)=N\NS(=O)(=O)c1ccccc1,0.159µM*,1.3%,37.7%,8.2%
O=C(NCc1ccccc1)c1cc(C2CCCCN2C(=O)c2cccs2)on1 (stereo not given),nt,nt,4.3%,nt
Cc1cc(C)nc(SCC(=O)Nc2ncc(Cc3cccc(Cl)c3)s2)n1,2.82µM*,-10.4%,4.7%,15.8%
Cc1cc(=O)[nH]c(SCC(=O)Nc2ccc(Br)cn2)n1,1.26µM*,3.9%,-0.8%,?
O=C(N/N=C/c1ccc(Cl)cc1)c1sccc1OCc1ccc(F)cc1,-12.0%,-0.4%,39.8µM*,2.1%
O=C(CCCCCNc1nc(=S)[nH]c2ccccc12)NCCc1ccc(Cl)cc1,20µM*,-5.1%,34.6%,2.6%
O=C(CCCn1c(=O)c2sccc2n(Cc2cc(=O)n3ccccc3n2)c1=O)NCc1ccco1,39.8µM*,?,-8.1%,17.5%
